# HT1080NT lethal – qHTS for induction of synthetic lethality in tumor cells producing 2HG: qHTS for the HT-1080-NT fibrosarcoma cell line. Potency, µM (series often up to 46.1 µM), for inactives: at the top dose activity, negative = less viability, usual class: cytotoxic. AID 686970, 2013. HT-1080-NT fibrosarcoma viability, CellTiter-Glo ATP luminescence, 48 h. 1.6% of 360,000 active;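 also: NT is the 2HG producing partner of a matched IDH1 knockdown line; potency is read from the fitted curve at half-maximal effect; 0% = DMSO-treated cells and -100% = media-only wells without cells; nearly all actives have a fitted effect of over 55% in size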
#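 Fibrosarcoma NT cells, 750 per well in 5% FBS RPMI, were exposed to compound for 48 hours. Viability: CellTiter-Glo luminescence.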
# HT1080 IDH1KD tx – qHTS for induction of synthetic lethality in tumor cells producing 2HG: qHTS for the HT-1080-IDH1KD cell line; HT-1080 IDH1 knockdown viability, ATP luminescence, 48 h; 2% of 360,000 active; Potency, µM (highest dose often 46.1 µM), for inactives: at the highest dose activity, negative = toxicity, usual class: cytotoxic;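 also: potency is read from the fitted curve at half-maximal effect; 0% = DMSO wells and -100% = cell-free medium wells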
#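 Luminescent ATP read-out (CellTiter-Glo, 10 min at room temperature) after 48 h compound exposure at 37 °C gave viability of IDH1-knockdown HT-1080 cells. Activity was normalised to DMSO and cell-free wells, then fitted as concentration-response curves.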
# TDP1 cell noCPT – qHTS for Inhibitors of human tyrosyl-DNA phosphodiesterase 1 (TDP1): qHTS in cells in absence of CPT. Potency, µM (highest dose often 46.2 µM), for the others: at the highest dose activity change, negative = growth inhibition, hits mostly inhibitors. AID 686978, 2013. 15% of 420,000 active. DT40 Tdp1-/- hTDP1 cells, no CPT, ATP luminescence, 48 h; also: potency is read from the fitted curve at half-maximal effect; nearly all actives have a fitted effect of over 55% in size
#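 Growth of hTDP1-complemented DT40 Tdp1-knockout cells is measured by ATP luminescence after at least 48 hr compound exposure at 37 °C, with DMSO substituting for the 20 nM CPT used in the parallel screen.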
# TDP1 cell CPT – qHTS for Inhibitors of human tyrosyl-DNA phosphodiesterase 1 (TDP1): qHTS in cells in presence of CPT; chicken DT40 Tdp1-/-;hTDP1 cells + 20 nM CPT, ATP luminescence, 48 h; Potency, µM (top dose mostly 46.2 µM), for inactives: at the highest dose activity change, negative = growth inhibition, usual class: inhibitors; 12% of 420,000 active; AID 686979, 2013; also: potency is read from the fitted curve at half-maximal effect; nearly all actives have a fitted effect of over 55% in size
#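 Chicken DT40 Tdp1-/- cells stably complemented with human TDP1 were seeded at 400 cells/well in medium containing 20 nM camptothecin, exposed to pin-transferred compounds, and grown at 37 °C for at least 48 hr. Viability was read as ATP luminescence.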
# IL1B secr inh – qHTS for Inhibitors of Inflammasome Signaling: IL-1-beta AlphaLISA Primary Screen | THP-1 LPS/ATP IL-1B secretion, AlphaLISA, 16 h; stronger effect = lower value | 4.7% of 360,000 active | activity change, % at 57.5 µM | AID 743279, 2014; in the data active = activity change below about -50%; inconclusive = mostly about -30% to -49%
#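 Secreted IL-1B measured by AlphaLISA bead assay after 16 h compound exposure of THP-1 cells; compounds (final up to 57.5 uM) added 1 h before LPS (250 ng/mL) and ATP (1.25 mM) stimulation; lower signal means less secretion.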
# * marks the source's active call; other numbers are inactive results; ? = inconclusive; / = no result given; [ ] = remark or other dose. An excerpt weighted towards active compounds, which were near 19% of everything screened. Unless noted, calls follow the shape of the dose curve; as a rule, active = well fitted curve in the direction sought with a large enough effect; inconclusive = small, poorly fitted or top-dose-only effect, or another doubt; inactive = no such curve, though single readings can be large; an effect the other way counts as inactive or inconclusive. Unless noted, % is scaled to controls: 0 for no effect and ±100 for the full control effect.
SMILES,HT1080NT lethal,HT1080 IDH1KD tx,TDP1 cell noCPT,TDP1 cell CPT,IL1B secr inh
COc1ccc(Cl)cc1NC(=O)c1ccc2c(SCC(=O)O)c3c(nc2c1)CCCC3,25%,15%,30%,0%,?
CCn1c(SCC(=O)NCc2ccccc2)nc2nc3c(cc2c1=O)CCCC3,-12%,-15%,?,4%,-13
CN1C(c2ccc(F)cc2)=CS/C1=C(/C#N)c1nnc(N2CCOCC2)n1-c1ccccc1,16%,5%,-11%,?,-6
COc1ccc2cc3cc(C(=O)Nc4ccccc4N4CCN(C)CC4)oc3nc2c1,2%,7%,4.6µM*,4.6µM*,-96*
O=C(NNC(=S)Nc1ccc(Cl)cc1)c1ccccc1OC(F)F,?,?,23µM*,?,20
O=C(c1ccc2ccccc2c1)N1CCN(c2ccc(O)cc2)CC1,-8%,-11%,?,?,2
COc1ccc(C(=O)Nc2cccc(/C(C)=N\NC(=O)c3ccoc3C)c2)cc1OC,-18%,-27%,?,?,-50*
CCc1cc(C(=O)Cc2cnn(-c3ccccc3)c2)c(O)cc1O,-2%,-17%,-20%,-20%,5
CCC(=O)NC(=S)NNC(=O)c1ccc([N+](=O)[O-])cc1,-12%,-21%,18µM*,?,1
C=CCNC(=O)Nc1ccc2nc(C)sc2c1,3%,21%,?,16µM*,-27
CC1CCc2[nH]c3ccc(C(=O)N(C)CC(=O)Nc4ccccc4Cl)cc3c2C1 (configuration not stated),0%,-21%,15µM*,?,-24
O=C(O)c1cc(NN=Nc2ccc(Br)cc2)cc([N+](=O)[O-])c1,0%,1%,-5%,-15%,25
CCC/C(O)=C1\C(=O)CC(C)(C)CC1=Nc1ccc(OC)cc1OC,?,7.3µM*,2.1µM*,2.9µM*,-19
COC(=O)NNC(=O)c1ccc(C)c(Br)c1,20%,24%,8%,5%,-14
O=C(NC1CCCCC1)C(c1cccc2ccccc12)n1c(=O)c(-c2cc3ccccc3[nH]2)nc2ccccc21 (configuration not stated),21µM*,18µM*,13µM*,?,77
O=c1c2ccccc2n2c(-c3ccccc3O)nnc2n1Cc1ccc(F)cc1,/,/,-11%,-5%,/
Cc1c(NC(=O)c2ccc(-c3ccc(F)cc3)o2)cccc1-c1nc2ncccc2o1,/,/,9.2µM*,4.6µM*,/
CCc1nc2ccccc2n1Cc1ccccc1F,4%,7%,?,?,25
COc1ccccc1Nc1cc(C(=O)NC2CCC(C)CC2)c2ccccc2n1 (configuration not stated),/,/,-22%,3%,/
COc1cccc(-c2nc(CS(=O)(=O)CC(=O)NCc3cccc(Cl)c3)c(C)o2)c1,/,/,-17%,2%,/
CN(C)C(=O)CCc1ccc2c3c([nH]c2c1)[C@]1(CCC2CCCC2)[C@@H](C(=O)N2CCOCC2)C[C@H](CC(=O)NCCc2ccccn2)C(=O)N1CC3,3%,3%,3%,-6%,-5
CCOC(=O)c1sc(=S)n(C)c1NC(=O)c1ccccc1Cl,-1%,10%,?,?,13
CCN(CC)S(=O)(=O)c1ccc(N2CCOCC2)c(NC(=O)C2CCCO2)c1 (configuration not stated),4%,-8%,1%,-25%,32
Fc1ccc(CN2CCN3CCCC3C2C2CCCCC2)cc1F (configuration not stated),-28%,?,18µM*,23µM*,-29
CCc1nc2c(OCc3ccccc3C(=O)OC)cccn2c1N(C)C(=O)c1cccc(OC)c1,-4%,1%,23µM*,13µM*,-3
SMILES,HT1080NT lethal,HT1080 IDH1KD tx,TDP1 cell noCPT,TDP1 cell CPT,IL1B secr inh
COc1cc(=O)n2c(c1C(=O)NCc1ccco1)CCN(C(=O)c1cccnc1SC)CC2,/,/,-5%,12%[9.04 µM],/
COc1cccc(C#Cc2cnc3c(c2)C(=O)N([C@@H](C)CO)C[C@H](C)[C@H](CN(C)C(=O)C2CCC2)O3)c1,11%,-11%,13µM*,?,-24
COc1ccccc1OC(C)C(=O)Nc1cccc(-c2nc3ccccc3o2)c1 (configuration not stated),/,/,21µM*,?,/
CCCNC(=O)c1ccc(N2CCC3(CC2)CC(c2ccccc2)=NO3)c(NC(=O)c2cccc(OC)c2)c1,-6%,0%,13µM*,?,8
CSCC[C@H](N)C(=O)NC[C@H]1CC[C@H](C(=O)N[C@@H](Cc2ccccc2)C(=O)O)CC1,-9%,0%,12%,2%,-15
c1ccc2sc(-n3cc(C4CCCCC4)nn3)nc2c1,18%,-16%,?,?,76
Cc1ccc(CNC(=O)Nc2cn(CC(C)C)c(=O)c3ccccc23)cc1,/,/,?,-20%,/
Cc1cccc(N2C(=O)N3[C@H](c4ccc(Br)cc4)[C@@H]4C(=O)N(C(C)(C)C)C(=O)[C@@H]4[C@]3(C)C2=O)c1,-2%,0%,?,18µM*,-5
CCN(CC)S(=O)(=O)c1cc(NC(=O)Cc2n[nH]c(=O)c3ccccc23)ccc1C,?,?,13µM*,?,-10
CCOc1ccc(N2C(=O)CC(Cc3ccc(Br)cc3)C2=O)cc1 (configuration not stated),-5%,-4%,-26%,-16%,-7
Nc1ccc(-c2cc(NC=O)c3ncc(-c4cccc(C(F)(F)F)c4)n3c2)cn1,-8%,-26%,10µM*,16µM*,-22
COc1ccc(NC(=O)c2cc(-c3ccc(C)o3)nc3ccccc23)cc1OC,?,?,16µM*,18µM*,?
CCOC(=O)C(=O)c1c(-c2ccc(C)cc2)nc2ccccn12,-3%,-2%,?,23µM*,-16
COc1ccc(/C=N/Nc2nc3ccccc3[nH]2)cc1OC,-16%,-23%,?,?,-75*
CC(=O)Nc1ccc(OCC(O)Cn2c(C(C)C)nc3ccccc32)cc1 (configuration not stated),22%,1%,1%,9%,0

# Source: PubChem BioAssay
